Experimental data reported in PubChem BioAssay AID1159580 (chemical genetic matrix, 2015).
The whole screen tested about 5,500 compounds, of which about 2,000 (36%) were called active. Roughly 18% stayed inconclusive and do not appear here. No stated cut-off is given here; in the data, active means normalized growth mostly below about 0.91 (no sharp cut-off); inconclusive means no clear call, values can overlap the other calls; inactive means mostly above about 0.92. The list shows a part of the results.

Experiment: chemical genetic growth profiling, strain panel (AID 1159580);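 further: tested at 20 µM; growth read once vehicle control cultures reached saturation at 30 °C; 1 = growth at the plate median or of vehicle wells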
Conditions: growth OD

Measured: normalized growth

CC[C@@]1(O)C[C@H](O[C@H]2C[C@H](N(C)C)[C@H](O)[C@H](C)O2)c2c(cc3c(c2O)C(=O)c2c(O)ccc(O)c2C3=O)[C@H]1C(=O)OC
inactive: S. cerevisiae deletion strains, locus YJR066W, strain TOR1, stronger effect = lower value 0.957 | S. cerevisiae deletion strains, locus YKL009W, strain mrt4, stronger effect = lower value 0.961 | S. cerevisiae deletion strains, locus YKL068W, stronger effect = lower value 0.982 | S. cerevisiae deletion strains, locus YKL085W, strain MDH1 (second series), stronger effect = lower value 1 | S. cerevisiae deletion strains, locus YKL085W, strain MDH1, stronger effect = lower value 1 | S. cerevisiae deletion strains, locus YKL160W, strain elf1, stronger effect = lower value 0.924 | S. cerevisiae deletion strains, locus YKR026C, strain gcn3, stronger effect = lower value 0.994 | S. cerevisiae deletion strains, locus YKR091W, strain srl3, stronger effect = lower value 0.958 | S. cerevisiae deletion strains, locus YLL026W, stronger effect = lower value 0.975 | S. cerevisiae deletion strains, locus YLL041C, strain sdh2, stronger effect = lower value 0.935 | S. cerevisiae deletion strains, locus YLR027C, strain aat2, stronger effect = lower value 0.975 | S. cerevisiae deletion strains, locus YLR113W, strain HOG1, stronger effect = lower value 0.95 | S. cerevisiae deletion strains, locus YLR357W, strain rsc2, stronger effect = lower value 0.907 | S. cerevisiae deletion strains, locus YLR384C, strain iki3, stronger effect = lower value 0.957 | S. cerevisiae deletion strains, locus YML120C, strain ndi1, stronger effect = lower value 1.02 | S. cerevisiae deletion strains, locus YMR125W, strain sto1, stronger effect = lower value 1.02 | S. cerevisiae deletion strains, locus YMR129W, stronger effect = lower value 0.997 | S. cerevisiae deletion strains, locus YMR231W, strain pep5, stronger effect = lower value 1 | S. cerevisiae deletion strains, locus YNL071W, strain lat1, stronger effect = lower value 0.951 | S. cerevisiae deletion strains, locus YNL183C, strain NPR1, stronger effect = lower value 0.941 | S. cerevisiae deletion strains, locus YNL248C, strain rpa49, stronger effect = lower value 0.974 | S. cerevisiae deletion strains, locus YNL271C, strain bni1, stronger effect = lower value 0.96 | S. cerevisiae deletion strains, locus YNL298W, strain CLA4, stronger effect = lower value 0.98 | S. cerevisiae deletion strains, locus YNL322C, strain KRE1 (second series), stronger effect = lower value 0.972 | S. cerevisiae deletion strains, locus YNR049C, strain mso1, stronger effect = lower value 0.926 | S. cerevisiae deletion strains, locus YOL012C, strain htz1 0.253 | S. cerevisiae deletion strains, locus YOR001W, strain rrp6, stronger effect = lower value 1.01 | S. cerevisiae deletion strains, locus YOR070C, strain gyp1, stronger effect = lower value 0.989 | S. cerevisiae deletion strains, locus YOR080W, strain dia2, stronger effect = lower value 0.916 | S. cerevisiae deletion strains, locus YOR083W, strain WHI5, stronger effect = lower value 0.918 | S. cerevisiae deletion strains, locus YOR231W, strain MKK1, stronger effect = lower value 0.975 | S. cerevisiae deletion strains, locus YPL106C, strain sse1, stronger effect = lower value 0.909 | S. cerevisiae deletion strains, locus YPL240C, strain hsp82, stronger effect = lower value 0.933 | S. cerevisiae deletion strains, locus YPL256C, strain CLN2, stronger effect = lower value 0.983 | S. cerevisiae deletion strains, locus YPR141C, strain kar3, stronger effect = lower value 0.967
active: S. cerevisiae deletion strains, locus YJR075W, strain HOC1, stronger effect = lower value 0.0948 | S. cerevisiae deletion strains, locus YKR001C, strain vps1, stronger effect = lower value 0.0857 | S. cerevisiae deletion strains, locus YLL001W, strain dnm1, stronger effect = lower value 0.884 | S. cerevisiae deletion strains, locus YLR039C, strain RIC1, stronger effect = lower value 0.113 | S. cerevisiae deletion strains, locus YLR058C, strain SHM2, stronger effect = lower value 0.0794 | S. cerevisiae deletion strains, locus YLR102C, strain apc9, stronger effect = lower value 0.467 | S. cerevisiae deletion strains, locus YLR221C, strain rsa3, stronger effect = lower value 0.877 | S. cerevisiae deletion strains, locus YLR258W, strain gsy2, stronger effect = lower value 0.905 | S. cerevisiae deletion strains, locus YLR262C, strain YPT6 (second series), stronger effect = lower value 0.701 | S. cerevisiae deletion strains, locus YLR262C, strain YPT6, stronger effect = lower value 0.13 | S. cerevisiae deletion strains, locus YLR268W, strain sec22, stronger effect = lower value 0.112 | S. cerevisiae deletion strains, locus YLR320W, strain mms22, stronger effect = lower value 0.844 | S. cerevisiae deletion strains, locus YLR330W, strain CHS5, stronger effect = lower value 0.0655 | S. cerevisiae deletion strains, locus YLR342W, strain FKS1 (second series), stronger effect = lower value 0.0959 | S. cerevisiae deletion strains, locus YLR342W, strain FKS1, stronger effect = lower value 0.865 | S. cerevisiae deletion strains, locus YLR370C, strain arc18, stronger effect = lower value 0.88 | S. cerevisiae deletion strains, locus YLR371W, strain rom2, stronger effect = lower value 0.15 | S. cerevisiae deletion strains, locus YLR418C, strain cdc73, stronger effect = lower value 0.138 | S. cerevisiae deletion strains, locus YML016C, strain PPZ1, stronger effect = lower value 0.0829 | S. cerevisiae deletion strains, locus YML032C, strain rad52, stronger effect = lower value 0.121 | S. cerevisiae deletion strains, locus YML124C, strain tub3, stronger effect = lower value 0.195 | S. cerevisiae deletion strains, locus YMR058W, strain fet3, stronger effect = lower value 0.416 | S. cerevisiae deletion strains, locus YMR078C, strain ctf18, stronger effect = lower value 0.147 | S. cerevisiae deletion strains, locus YMR205C, strain PFK2, stronger effect = lower value 0.871 | S. cerevisiae deletion strains, locus YMR223W, strain ubp8, stronger effect = lower value 0.157 | S. cerevisiae deletion strains, locus YMR263W, strain SAP30, stronger effect = lower value 0.377 | S. cerevisiae deletion strains, locus YMR307W, strain GAS1, stronger effect = lower value 0.149 | S. cerevisiae deletion strains, locus YNL067W, strain RPL9B, stronger effect = lower value 0.0765 | S. cerevisiae deletion strains, locus YNL153C, strain GIM3, stronger effect = lower value 0.0856 | S. cerevisiae deletion strains, locus YNL209W, strain ssb2, stronger effect = lower value 0.82 | S. cerevisiae deletion strains, locus YNL233W, strain BNI4, stronger effect = lower value 0.0884 | S. cerevisiae deletion strains, locus YNL250W, strain rad50, stronger effect = lower value 0.738 | S. cerevisiae deletion strains, locus YNL307C, strain MCK1, stronger effect = lower value 0.0826 | S. cerevisiae deletion strains, locus YNR052C, strain pop2, stronger effect = lower value 0.0986 | S. cerevisiae deletion strains, locus YOL147C, strain pex11, stronger effect = lower value 0.13 | S. cerevisiae deletion strains, locus YOR061W, strain CKA2, stronger effect = lower value 0.0764 | S. cerevisiae deletion strains, locus YOR069W, strain VPS5, stronger effect = lower value 0.0745 | S. cerevisiae deletion strains, locus YOR106W, strain vam3, stronger effect = lower value 0.703 | S. cerevisiae deletion strains, locus YOR136W, strain idh2, stronger effect = lower value 0.203 | S. cerevisiae deletion strains, locus YOR144C, strain elg1, stronger effect = lower value 0.298 | S. cerevisiae deletion strains, locus YOR184W, strain ser1, stronger effect = lower value 0.0852 | S. cerevisiae deletion strains, locus YOR265W, strain rbl2, stronger effect = lower value 0.899 | S. cerevisiae deletion strains, locus YOR270C, strain vph1, stronger effect = lower value 0.656 | S. cerevisiae deletion strains, locus YOR290C, strain snf2, stronger effect = lower value 0.711 | S. cerevisiae deletion strains, locus YOR316C, strain cot1, stronger effect = lower value 0.21 | S. cerevisiae deletion strains, locus YPL051W, strain arl3, stronger effect = lower value 0.756 | S. cerevisiae deletion strains, locus YPL078C, strain atp4, stronger effect = lower value 0.867 | S. cerevisiae deletion strains, locus YPL241C, strain CIN2, stronger effect = lower value 0.0834 | S. cerevisiae deletion strains, locus YPR119W, strain clb2, stronger effect = lower value 0.2 | S. cerevisiae deletion strains, locus YPR163C, strain tif3, stronger effect = lower value 0.115 | S. cerevisiae deletion strains, locus YPR167C, strain met16, stronger effect = lower value 0.125 | S. cerevisiae deletion strains, strain wtn01, stronger effect = lower value 0.0957 | S. cerevisiae strains, strain wild type, stronger effect = lower value 0.0706
